# In PubChem BioAssay (NCATS):
# Records with an inconclusive call do not appear. Activity calls are given as the source filed them. Unless noted, calls follow the shape of the full dose curve.
# Columns and labels:
# [1] = qHTS drug screen for cell cycle checkpoint inhibitors in PARPi-resistant BRCA-mutant ovarian cancer cell lines. (AID 1963452); conditions: PEO1/OlaR viability, CellTiter-Glo luminescence, 96 h; for Z-AUC: stronger effect = lower value; also: potency is read from the fitted curve at half-maximal effect
# Procedure, shortened: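 PEO1, PEO4 and PEO1/OlaR ovarian cancer cells, 600 per well, exposed 96 h at 37C to a dilution series. Viability read by CellTiter-Glo luminescence, normalized to DMSO and empty wells; activity summarized as Z-AUC.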
# [2] = target: Cytochrome P450 2D6 (Homo sapiens) (UniProt P10635); assay: qHTS for inhibitors of CYP2D6 against the NCATS DSHEA and TCM libraries (AID 1919972; active = well fitted curve in the direction sought with a large enough effect; an effect the other way counts as inactive or inconclusive; also: % is scaled to controls: 0 for no effect and ±100 for the full control effect); conditions: CYP2D6 enzymatic inhibition, luminescence qHTS; series mostly up to 34.1 µM
# Sequence of Cytochrome P450 2D6 (Homo sapiens) (P10635 whole entry, looked up): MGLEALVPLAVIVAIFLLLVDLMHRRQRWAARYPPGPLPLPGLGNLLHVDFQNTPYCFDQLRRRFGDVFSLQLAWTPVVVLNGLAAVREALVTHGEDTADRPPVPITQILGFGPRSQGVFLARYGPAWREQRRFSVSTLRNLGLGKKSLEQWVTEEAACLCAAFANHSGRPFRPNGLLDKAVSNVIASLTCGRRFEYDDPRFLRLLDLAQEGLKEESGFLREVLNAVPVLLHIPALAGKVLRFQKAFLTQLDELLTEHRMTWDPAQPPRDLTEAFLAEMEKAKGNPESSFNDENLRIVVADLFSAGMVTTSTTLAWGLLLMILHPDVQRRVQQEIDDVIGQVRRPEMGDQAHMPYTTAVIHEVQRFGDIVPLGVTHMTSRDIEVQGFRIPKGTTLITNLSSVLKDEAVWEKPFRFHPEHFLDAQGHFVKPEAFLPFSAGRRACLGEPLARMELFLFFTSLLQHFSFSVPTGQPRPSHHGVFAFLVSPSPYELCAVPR
# Procedure, shortened: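 qHTS, concentration–response format with most substances from 19.5 nM. CYP2D6 + pro-luciferin substrate, 15 min with compound, then 1x NADPH regen, 30–45 min RT dark. Glo detection 30 min, luminescence. Quinidine control.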
# [3] = target: Cytochrome P450 2C9 (Homo sapiens) (UniProt P11712); assay: qHTS for inhibitors of CYP2C9 against the NCATS DSHEA and TCM libraries (AID 1919973; active = well fitted curve in the direction sought with a large enough effect; an effect the other way counts as inactive or inconclusive; also: potency is read from the fitted curve at half-maximal effect); conditions: recombinant CYP2C9 enzyme activity, luminescence; series mostly up to 34.1 µM
# Sequence of Cytochrome P450 2C9 (Homo sapiens) (P11712 whole entry, looked up, canonical isoform): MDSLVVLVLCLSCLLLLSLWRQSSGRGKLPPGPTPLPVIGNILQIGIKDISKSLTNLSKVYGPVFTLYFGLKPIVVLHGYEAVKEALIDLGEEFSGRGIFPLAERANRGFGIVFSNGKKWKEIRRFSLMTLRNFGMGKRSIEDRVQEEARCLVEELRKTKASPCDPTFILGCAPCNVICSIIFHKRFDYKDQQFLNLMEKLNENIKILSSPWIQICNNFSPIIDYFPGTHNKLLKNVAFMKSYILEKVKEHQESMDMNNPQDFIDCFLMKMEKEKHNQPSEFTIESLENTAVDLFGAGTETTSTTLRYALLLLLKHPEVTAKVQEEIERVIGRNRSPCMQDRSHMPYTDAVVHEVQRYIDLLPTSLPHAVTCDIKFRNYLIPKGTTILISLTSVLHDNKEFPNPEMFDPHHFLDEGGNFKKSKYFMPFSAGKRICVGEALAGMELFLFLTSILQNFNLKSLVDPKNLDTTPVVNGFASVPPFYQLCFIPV
# Procedure, shortened: (§1)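 Isoform-specific enzyme and substrate levels; enzyme-free wells as background. Reaction: 1x NADPH regenerating system, 30-45 min, room temperature, shielded from light; luminescent detection reagent added, 30 min.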
# [4] = target: Cytochrome P450 2C19 (Homo sapiens) (UniProt P33261); assay: qHTS for inhibitors of CYP2C19 against the NCATS DSHEA and TCM libraries (AID 1919974; active = well fitted curve in the direction sought with a large enough effect; an effect the other way counts as inactive or inconclusive;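 also: luminescence from luciferin released by CYP2C19 oxidation of a pro-luciferin substrate; % is scaled to controls: 0 for no effect and ±100 for the full control effect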); conditions: CYP2C19 enzyme inhibition, luminescence qHTS; series mostly up to 34.1 µM
# Sequence of Cytochrome P450 2C19 (Homo sapiens) (P33261 whole entry, looked up): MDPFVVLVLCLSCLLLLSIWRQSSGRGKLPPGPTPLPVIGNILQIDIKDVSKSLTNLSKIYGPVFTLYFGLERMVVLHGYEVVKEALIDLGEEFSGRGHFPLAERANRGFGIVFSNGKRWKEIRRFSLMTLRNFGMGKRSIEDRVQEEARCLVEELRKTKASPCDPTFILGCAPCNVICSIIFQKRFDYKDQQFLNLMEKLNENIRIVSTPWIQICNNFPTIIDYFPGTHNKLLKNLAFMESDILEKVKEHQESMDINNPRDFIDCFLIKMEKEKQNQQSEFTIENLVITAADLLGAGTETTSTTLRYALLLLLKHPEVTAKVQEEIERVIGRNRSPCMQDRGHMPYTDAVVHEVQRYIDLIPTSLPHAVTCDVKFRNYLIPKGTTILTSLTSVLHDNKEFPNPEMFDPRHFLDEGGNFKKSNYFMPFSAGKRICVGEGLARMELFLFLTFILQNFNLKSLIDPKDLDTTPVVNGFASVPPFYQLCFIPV
# Procedure, shortened: as §1
# [5] = target: Cytochrome P450 1A2 (Homo sapiens) (UniProt P05177); assay: qHTS for inhibitors of CYPIA2 against the NCATS DSHEA and TCM libraries (AID 1919976; active = well fitted curve in the direction sought with a large enough effect; an effect the other way counts as inactive or inconclusive; also: potency is read from the fitted curve at half-maximal effect); conditions: recombinant CYP1A2 enzyme activity, luminescence; series mostly up to 37 µM
# Sequence of Cytochrome P450 1A2 (Homo sapiens) (P05177 whole entry, looked up): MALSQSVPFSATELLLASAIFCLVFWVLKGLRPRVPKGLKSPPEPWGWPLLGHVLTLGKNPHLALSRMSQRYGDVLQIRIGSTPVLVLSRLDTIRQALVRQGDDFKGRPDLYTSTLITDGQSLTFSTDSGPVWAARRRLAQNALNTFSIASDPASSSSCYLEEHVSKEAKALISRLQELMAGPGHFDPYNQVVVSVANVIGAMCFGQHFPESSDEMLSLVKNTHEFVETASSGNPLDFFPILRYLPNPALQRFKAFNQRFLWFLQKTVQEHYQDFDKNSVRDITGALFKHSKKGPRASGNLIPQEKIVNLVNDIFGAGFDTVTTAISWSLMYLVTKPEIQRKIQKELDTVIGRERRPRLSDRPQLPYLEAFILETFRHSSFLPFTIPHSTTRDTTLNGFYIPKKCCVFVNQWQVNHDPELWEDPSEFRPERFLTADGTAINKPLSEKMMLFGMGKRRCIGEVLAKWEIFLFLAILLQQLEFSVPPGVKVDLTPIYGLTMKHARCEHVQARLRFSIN
# Procedure, shortened: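 Furafylline served as the plate control. Compounds met CYP1A2 and pro-luciferin substrate 15 min before NADPH regeneration solution (1x) was added; after 30-45 min at RT, P450-Glo reagent was added for 30 min and luminescence was measured.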
# [6] = qHTS Counterscreen for compound interference against the NCATS DSHEA and TCM libraries (AID 1919978; active = well fitted curve in the direction sought with a large enough effect; an effect the other way counts as inactive or inconclusive;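 also: compounds preincubated with 1 µM D-luciferin or buffer before detection reagent; % of control where 0% means no effect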); conditions: firefly luciferase detection reagent interference, luminescence
# Procedure, shortened: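 Firefly luciferase detection reagent was added after compounds (19.5 nM–39.8 uM final) had been incubated 15 min at room temperature with 1 uM D-luciferin or with 100 mM phosphate buffer alone. Luminescence was read after 30 min at room temperature.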
# [7] = Dual reporter qHTS for agonist of Pregnane X Receptor (hPXR) against the NCATS DSHEA and TCM libraries: Fluorescence readout (AID 1920058; active = well fitted curve in the direction sought with a large enough effect; an effect the other way counts as inactive or inconclusive; also: 0% is about no effect); conditions: PXR dual reporter cells; series mostly up to 40 µM
# Procedure, shortened: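 In this qHTS counter-read, reporter-bearing HepG2 cells in charcoal-stripped serum received substances for approximately 24 h before viability was assessed fluorometrically with CellTiter-Fluor.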
# [8] = Dual reporter qHTS for antagonist of Pregnane X Receptor (hPXR) against the NCATS DSHEA and TCM libraries: Fluorescence Readout (AID 1920061; active = well fitted curve in the direction sought with a large enough effect; an effect the other way counts as inactive or inconclusive; also: 0% is about no effect); conditions: PXR dual reporter cells, antagonist mode; series mostly up to 40 µM
# Procedure, shortened: (§2)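 hPXR-Luc HepG2 cells exposed 24 h at 37 C to compounds with 2 uM rifampicin in antagonist mode; luciferase luminescence measured by ONE-Glo, with CellTiter-Fluor viability read beforehand.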
# [9] = qHTS for identification of novel therapeutic agents for treatment of microphthalmiaassociated transcription factor (MiT) renal cell carcinoma (RCC) (AID 1963991); conditions: CellTiter-Glo, 48 h, stronger effect = lower value
# Procedure, shortened: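 Three TFE3-fusion RCC lines (UOK109, UOK124, UOK145), 500 cells/well in complete medium, were treated with MIPE 4.0 compounds for 48 hours at 37 C. Viability was by CellTiter-Glo luminescence, normalized to DMSO (100%) and empty wells (0%); curves fitted over 11 concentrations.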
# [10] = KB-3-1 P-gp reporter qHTS against the NCATS DSHEA and TCM libraries (AID 1919975; active = well fitted curve in the direction sought with a large enough effect; an effect the other way counts as inactive or inconclusive; also: 0% is about no effect); conditions: KB-3-1 parental cells, CellTiter-Glo luminescence viability, 72 h; series mostly up to 26.1 µM
# Procedure, shortened: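 Parental KB-3-1 cells, 500 cells/well, in DMEM with 10% FBS, exposed 72 h at 37 C to compounds in concentration-response. Viability read by CellTiter-Glo luminescence after 30 min at room temperature.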
# [11] = target: Nuclear receptor subfamily 1 group I member 2 (Homo sapiens) (UniProt O75469); assay: Dual reporter qHTS for agonist of Pregnane X Receptor (hPXR) against the NCATS DSHEA and TCM libraries: Luminescence readout (AID 1920059; active = well fitted curve in the direction sought with a large enough effect; an effect the other way counts as inactive or inconclusive; also: 0% is about no effect); conditions: hPXR dual reporter cells, luciferase luminescence agonist; series mostly up to 40 µM
# Sequence of Nuclear receptor subfamily 1 group I member 2 (Homo sapiens) (O75469 whole entry, looked up): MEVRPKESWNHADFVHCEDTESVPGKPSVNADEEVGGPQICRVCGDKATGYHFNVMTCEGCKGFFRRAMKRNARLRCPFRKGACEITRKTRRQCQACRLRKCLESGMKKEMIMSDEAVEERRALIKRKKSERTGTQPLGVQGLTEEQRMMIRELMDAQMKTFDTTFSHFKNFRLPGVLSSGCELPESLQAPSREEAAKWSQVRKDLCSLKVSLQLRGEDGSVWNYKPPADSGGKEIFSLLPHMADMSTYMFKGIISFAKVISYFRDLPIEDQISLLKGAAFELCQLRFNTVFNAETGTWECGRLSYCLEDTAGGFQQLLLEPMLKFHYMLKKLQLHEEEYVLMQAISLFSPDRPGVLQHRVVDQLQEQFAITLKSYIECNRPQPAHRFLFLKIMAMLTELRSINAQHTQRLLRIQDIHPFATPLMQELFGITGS
# Procedure, shortened: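 hPXR-LucHepG2 cells in phenol red-free DMEM with 5% charcoal-stripped FBS, 2000 cells/well, attached 5 h, then exposed 24 h at 37C to compounds; rifampicin as positive agonist control (2.8 nM–92 uM). Luciferase luminescence read.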
# [12] = target: Nuclear receptor subfamily 1 group I member 2 (Homo sapiens) (UniProt O75469); assay: Dual reporter qHTS for antagonist of Pregnane X Receptor (hPXR) against the NCATS DSHEA and TCM libraries: Luminescence Readout (AID 1920060; active = well fitted curve in the direction sought with a large enough effect; an effect the other way counts as inactive or inconclusive;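 also: HepG2 cells carrying hPXR luciferase reporter stimulated with rifampicin at 2 µM; 0% is about no effect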); conditions: hPXR dual reporter cells, luciferase luminescence, antagonist mode; series mostly up to 40 µM
# Procedure, shortened: as §2
# [13] = target: Cytochrome P450 3A4 (Homo sapiens) (UniProt P08684); assay: qHTS for inhibitors of CYP3A4 against the NCATS DSHEA and TCM libraries (AID 1919971; active = well fitted curve in the direction sought with a large enough effect; an effect the other way counts as inactive or inconclusive; also: potency is read from the fitted curve at half-maximal effect); conditions: recombinant CYP3A4 enzyme activity, luminescence qHTS; series mostly up to 34.1 µM
# Sequence of Cytochrome P450 3A4 (Homo sapiens) (P08684 whole entry, looked up): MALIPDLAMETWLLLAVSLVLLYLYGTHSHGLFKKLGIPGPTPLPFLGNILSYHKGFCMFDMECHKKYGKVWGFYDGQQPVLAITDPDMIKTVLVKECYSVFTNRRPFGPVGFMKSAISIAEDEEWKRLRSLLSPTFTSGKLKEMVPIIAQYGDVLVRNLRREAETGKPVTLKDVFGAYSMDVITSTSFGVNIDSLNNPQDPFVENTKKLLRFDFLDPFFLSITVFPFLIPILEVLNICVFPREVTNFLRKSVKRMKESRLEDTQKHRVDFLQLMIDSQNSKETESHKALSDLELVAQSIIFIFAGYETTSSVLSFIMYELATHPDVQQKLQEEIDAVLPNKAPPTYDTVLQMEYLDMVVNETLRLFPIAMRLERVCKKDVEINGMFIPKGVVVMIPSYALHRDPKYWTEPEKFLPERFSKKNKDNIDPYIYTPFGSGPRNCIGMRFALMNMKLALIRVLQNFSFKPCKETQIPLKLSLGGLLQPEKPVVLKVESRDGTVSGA
# Procedure, shortened: as §1
# [14] = measured here: PEO1 parental Z-AUC
# [15] = TFE3-RCC UOK109 viability, measured here: UOK109 Z-AUC
# [16] = TFE3-RCC viability, measured here: UOK124 Z-AUC
# [17] = TFE3-RCC viability, measured here: UOK145 Z-AUC
structure (smiles),measurement,setting,value
CC(C)[C@H](CO)Nc1nc(Nc2cccc(Cl)c2)c2ncn(C(C)C)c2n1,Z-AUC,[1],0.56 (inactive)
same,Z-AUC,[1]; [14],0.0457
same,Z-AUC,[1]; measured here: PEO4 Z-AUC,0.284
O=C(Nc1ccc(Oc2ccnc3[nH]ccc23)c(F)c1)c1cccn(-c2ccc(F)cc2)c1=O,Z-AUC,[1],-0.152 (inactive)
same,Z-AUC,[1]; [14],0.598
same,Z-AUC,[1]; measured here: PEO4 Z-AUC,0.646
CN(C)c1ccc(C(=O)NCCCCCCC(=O)NO)cc1,Z-AUC,[1],-1.48 (inactive)
same,Z-AUC,[1]; [14],-0.12
same,Z-AUC,[1]; measured here: PEO4 Z-AUC,-0.674
C=C(C)[C@@H]1CC[C@]2(C(=O)O)CC[C@]3(C)[C@H](CC[C@@H]4[C@@]5(C)CC[C@H](O)C(C)(C)[C@@H]5CC[C@]43C)[C@@H]12,outcome,[2],inactive
same,Potency,[3],inactive
same,outcome,[4],inactive
same,Potency,[5],inactive
same,max response,[6],1.9% (inactive)
same,outcome,[7],inactive
same,outcome,[8],inactive
same,Z-AUC,[1],1.23 (inactive)
same,Z-AUC,[1]; [14],0.622
same,Z-AUC,[1]; measured here: PEO4 Z-AUC,0.86
same,z-score,[9]; [15],0.38
same,z-score,[9]; [16],0.714
same,z-score,[9]; [17],0.25
CCN(CC)Cc1ccc2cc(COC(=O)Nc3ccc(C(=O)NO)cc3)ccc2c1,Potency,[1],0.977 µM (active)
same,Z-AUC,[1]; [14],-1.11
same,Z-AUC,[1]; measured here: PEO4 Z-AUC,-1.29
CC(C)(C)c1nc2c3cc[nH]c(=O)c3c3cc(F)ccc3c2[nH]1,Z-AUC,[1],-0.0239 (inactive)
same,Z-AUC,[1]; [14],0.604
same,Z-AUC,[1]; measured here: PEO4 Z-AUC,0.212
Oc1cc(-c2nc(-c3ccccc3)[nH]c2-c2ccncc2)ccc1Cl,Z-AUC,[1],-0.516 (inactive)
same,Z-AUC,[1]; [14],-0.935
same,Z-AUC,[1]; measured here: PEO4 Z-AUC,-1.11
CCc1c(O)cc(O)c(C(=O)c2ccc(OCCN3CCOCC3)c(OC)c2)c1CC(=O)N(CCOC)CCOC,Z-AUC,[1],-0.361 (inactive)
same,Z-AUC,[1]; [14],-0.538
same,Z-AUC,[1]; measured here: PEO4 Z-AUC,0.145
C[C@H](NC(=O)[C@@H](O)c1cc(F)cc(F)c1)C(=O)N[C@@H]1C(=O)N(C)c2ccccc2-c2ccccc21,Z-AUC,[1],0.549 (inactive)
same,Z-AUC,[1]; [14],0.437
same,Z-AUC,[1]; measured here: PEO4 Z-AUC,0.274
Cc1cnc(Nc2ccc(N3CCN(C)CC3)cc2)nc1Nc1cccc(S(=O)(=O)NC(C)(C)C)c1,Z-AUC,[1],-0.289 (inactive)
same,Z-AUC,[1]; [14],-0.236
same,Z-AUC,[1]; measured here: PEO4 Z-AUC,-0.304
Cc1ccc(-n2[nH]c(C)c(N=Nc3cccc(-c4cccc(C(=O)O)c4)c3O)c2=O)cc1C,Z-AUC,[1],-0.217 (inactive)
same,Z-AUC,[1]; [14],-0.314
same,Z-AUC,[1]; measured here: PEO4 Z-AUC,0.208
O=C1CSC(=O)N1C(CCc1ccncc1)COc1ccc(-c2cccc([N+](=O)[O-])c2)cc1 (stereo not given),Z-AUC,[1],0.623 (inactive)
same,Z-AUC,[1]; [14],-0.739
same,Z-AUC,[1]; measured here: PEO4 Z-AUC,0.104
O=c1ccn([C@@H]2O[C@H](CO)[C@H](O)[C@@H]2F)c(=O)[nH]1,Z-AUC,[1],0.179 (inactive)
same,Z-AUC,[1]; [14],0.56
same,Z-AUC,[1]; measured here: PEO4 Z-AUC,0.262
COc1ccc(C(C)=O)c(O)c1,outcome,[2],inactive
same,outcome,[10],inactive
same,Potency,[5],15.8 µM (active)
same,max response,[6],3.21% (inactive)
same,outcome,[7],inactive
same,outcome,[11],inactive
same,outcome,[12],inactive
same,outcome,[8],inactive
O=C1c2c(O)cccc2[C@@H]([C@@H]2O[C@H](CO)[C@@H](O)[C@H](O)[C@H]2O)c2cc(CO)cc(O)c21,Potency,[13],25.1 µM (active)
same,Potency,[3],11.2 µM (active)
same,outcome,[4],inactive
same,outcome,[10],inactive
same,max response,[6],-13.5% (inactive)
same,outcome,[7],inactive
same,outcome,[11],inactive
same,outcome,[12],inactive
same,outcome,[8],inactive
same,z-score,[9]; [15],0.509
same,z-score,[9]; [16],0.726
same,z-score,[9]; [17],0.571
O=C(O)c1ccc(Nc2ncc3c(n2)-c2ccc(Cl)cc2C(c2c(F)cccc2F)=NC3)cc1,Z-AUC,[1],0.584 (inactive)
same,Z-AUC,[1]; [14],0.311
same,Z-AUC,[1]; measured here: PEO4 Z-AUC,-0.364
C=CC(=O)N1CCc2ccc(-n3c(=O)ccc4cnc5ccc(-c6cnn(C)c6)cc5c43)cc21,Z-AUC,[1],-0.366 (inactive)
same,Z-AUC,[1]; [14],-0.285
same,Z-AUC,[1]; measured here: PEO4 Z-AUC,-0.334
Cn1cnc2c(F)c(Nc3ccc(Br)cc3F)c(C(=O)NOCCO)cc21,Z-AUC,[1],-0.612 (inactive)
same,Z-AUC,[1]; [14],-0.742
same,Z-AUC,[1]; measured here: PEO4 Z-AUC,-0.428
O=c1c(O)c(-c2ccc(O)c(O)c2)oc2cc(O)ccc12,Z-AUC,[1],0.12 (inactive)
same,Z-AUC,[1]; [14],-0.105
same,Z-AUC,[1]; measured here: PEO4 Z-AUC,0.0271
FC(F)c1nc2ccccc2n1-c1nc(N2CCOCC2)nc(N2CCOCC2)n1,Z-AUC,[1],-1.24 (inactive)
same,Z-AUC,[1]; [14],-1.07
same,Z-AUC,[1]; measured here: PEO4 Z-AUC,-0.858
c1cncc(CN2CCC(n3ncc4c(N5CCOCC5)nc(-c5ccc6[nH]ccc6c5)nc43)CC2)c1,Z-AUC,[1],-0.587 (inactive)
same,Z-AUC,[1]; [14],-0.0764
same,Z-AUC,[1]; measured here: PEO4 Z-AUC,-0.549
CCCCOc1ccc(C(=O)Nc2ccc(F)cc2F)cc1,Z-AUC,[1],-0.387 (inactive)
same,Z-AUC,[1]; [14],-0.847
same,Z-AUC,[1]; measured here: PEO4 Z-AUC,-0.905
CCCCCCCN(CC)CCCC(O)c1ccc(NS(C)(=O)=O)cc1 (stereo not given),Z-AUC,[1],1.02 (inactive)
same,Z-AUC,[1]; [14],0.764
same,Z-AUC,[1]; measured here: PEO4 Z-AUC,1.03
CC(O)(C#Cc1ccc2c(c1)N(c1nc(N)ncc1Cl)CC2)c1nccs1 (stereo not given),Z-AUC,[1],-0.29 (inactive)
same,Z-AUC,[1]; [14],-0.463
same,Z-AUC,[1]; measured here: PEO4 Z-AUC,-0.647
CC(C)n1cnc2c(NCCc3ccc(O)cc3)nc(-c3csc4ccccc34)nc21,Z-AUC,[1],0.419 (inactive)
same,Z-AUC,[1]; [14],0.415
same,Z-AUC,[1]; measured here: PEO4 Z-AUC,0.466
CC(C)(N)c1ccc(-c2nc3ccccc3nc2-c2ccccc2)cc1,Z-AUC,[1],0.345 (inactive)
same,Z-AUC,[1]; [14],0.18
same,Z-AUC,[1]; measured here: PEO4 Z-AUC,0.291
CCN(CC)CCCCNc1ncc2c(n1)N(C)C(=O)N(c1c(Cl)c(OC)cc(OC)c1Cl)C2,Z-AUC,[1],0.806 (inactive)
same,Z-AUC,[1]; [14],1.27
same,Z-AUC,[1]; measured here: PEO4 Z-AUC,0.972
